Results taken from PubChem BioAssay (Tox21).
Calls of active or inactive are those of the source. Where a call stands in place of a potency, no number is given. The call rests on the fitted dose curve.

Target: Muscarinic acetylcholine receptor M1 (Homo sapiens) (UniProt P11229)
Assay: Cholinergic receptor muscarinic 1 (CHRM1) small molecule agonists, cell-based qHTS assay (AID 1963589); further: nearly all actives have a fitted effect of over 35% in size
Conditions: CHRM1-CHO cells, agonist mode, calcium flux fluorescence; series mostly up to 76.8 µM
How it was run: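 Stable CHRM1-CHO cells (human receptor) were incubated 18 h, dye-loaded for 1 h at 37 C and exposed to test compounds for agonist activity, with calcium-dependent fluorescence followed kinetically.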

Sequence of Muscarinic acetylcholine receptor M1 (Homo sapiens) (P11229 whole entry, looked up): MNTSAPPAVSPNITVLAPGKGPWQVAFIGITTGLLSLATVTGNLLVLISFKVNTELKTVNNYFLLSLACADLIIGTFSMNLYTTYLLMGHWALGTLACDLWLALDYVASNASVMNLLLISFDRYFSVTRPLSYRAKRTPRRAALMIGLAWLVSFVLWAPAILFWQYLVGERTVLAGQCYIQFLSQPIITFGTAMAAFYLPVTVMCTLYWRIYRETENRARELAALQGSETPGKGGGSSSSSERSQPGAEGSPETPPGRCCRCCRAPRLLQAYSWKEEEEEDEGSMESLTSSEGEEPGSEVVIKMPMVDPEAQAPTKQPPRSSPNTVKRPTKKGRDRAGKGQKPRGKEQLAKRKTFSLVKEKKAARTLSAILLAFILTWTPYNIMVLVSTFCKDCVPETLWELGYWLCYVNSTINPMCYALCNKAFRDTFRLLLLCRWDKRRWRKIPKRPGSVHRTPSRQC

SMILES | Potency
Clc1nc2ccccc2s1 | inactive
CN1N=C(C(N)=O)CCC1=O | inactive
CCCCC(CC)CCC(CC(C)C)OS(=O)(=O)O (stereo not drawn) | inactive
CSc1cnccn1 | inactive
CCCCCCCOC(=O)c1ccccc1C(=O)OCCCCCCC | inactive
CC1CC(=O)CC(C)(C)C1 (stereo not drawn) | inactive
O=[Si]=O | inactive
CCCCCCCC(OC)OC | inactive
NS(=O)(=O)c1cc2c(cc1Cl)NC(CC1CCCC1)NS2(=O)=O (stereo not drawn) | inactive
N#CCc1cccc(C(F)(F)F)c1 | inactive
Clc1ccccc1-c1nc(-c2ccncc2)no1 | inactive
CC(=O)C(C)O (stereo not drawn) | inactive
CO[Si](CCCNCCNCCN)(OC)OC | inactive
CC(=O)c1ccc2c(c1)CCCC2 | inactive
Nc1c2ccccc2nc2ccccc12 | inactive
NC(=O)c1cccc([N+](=O)[O-])c1 | inactive
CCOc1cc(NC(C)=O)ccc1C(=O)OC | inactive
CCCC(O)C(O)CO (stereo not drawn) | inactive
O=C(O)c1ccc(O)cc1O | inactive
C[Si](C)(C)Cl | inactive
COC(=O)c1c(Cl)c(Cl)c(C(=O)OC)c(Cl)c1Cl | inactive
Cc1ccc2n[nH]nc2c1 | inactive
CCCOC(=O)C(C)O (stereo not drawn) | inactive
